± gives the standard deviation of the averaged measurements.
Tested on: WHIM30 (cells of a triple-negative basal-like breast cancer xenograft)
Experiment: cell viability (% of vehicle); higher = less cytotoxic
Settings: 10 µM; 72 h
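Further: PDX cells carrying CMV promoter-driven luciferase, viability read as total photon flux per second by IVIS imaging following D-luciferin, vehicle control 0.1% DMSO.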

Row | Compound | cell viability
1 | Oc1c(Cl)cc(Cl)c2cccnc12 [Chloroxine] | 48.9 ± 4.8
2 | CCN(CC)CCCC(C)Nc1ccnc2cc(Cl)ccc12.O=P(O)(O)O.O=P(O)(O)O (centres undefined) [Chloroquine diphosphate] | 74.46 ± 0.26
3 | COC(=O)NC(C(=O)NC(Cc1ccccc1)C(O)CN(Cc1ccc(-c2ccccn2)cc1)NC(=O)C(NC(=O)OC)C(C)(C)C)C(C)(C)C (centres undefined) [Atazanavir] | 82.1 ± 5.5
4 | COc1cc2nccc(Oc3ccc(NC(=O)C4(C(=O)Nc5ccc(F)cc5)CC4)cc3)c2cc1OC.O=C(O)CC(O)C(=O)O [Cabozantinib malate (XL184)] | 56 ± 1.8
5 | O=C(C=Cn1cnc(-c2cc(C(F)(F)F)cc(C(F)(F)F)c2)n1)NNc1cnccn1 | 46.7 ± 0.48
6 | Nc1ccn(C2OC(CO)C(O)C2O)c(=O)n1 (centres undefined) [Cytarabine] | 86.07 ± 0.15
7 | CO[C@H]1/C=C/O[C@@]2(C)Oc3c(C)c(O)c4c(O)c(c(/C=N/N5CCN(C6CCCC6)CC5)c(O)c4c3C2=O)NC(=O)/C(C)=C\C=C\[C@H](C)[C@H](O)[C@@H](C)[C@@H](O)[C@@H](C)[C@H](OC(C)=O)[C@@H]1C [Rifapentine] | 117.8 ± 0.39
8 | CS(=O)(=O)O.Cc1c(O)cccc1C(=O)NC(CSc1ccccc1)C(O)CN1CC2CCCCC2CC1C(=O)NC(C)(C)C (centres undefined) [Nelfinavir Mesylate] | 71.9 ± 5.4
9 | CCN(CC)CCNC(=O)c1c(C)[nH]c(C=C2C(=O)Nc3ccc(F)cc32)c1C.O=C(O)CC(O)C(=O)O [Sunitinib malate] | 41.7 ± 11

— the supplement of paper PMC6992640
